The entries come from a sample that favours hits as a whole.
DUX4 txn inh: DUX4-mediated transcription inhibition. 293T-iDUX4 ZSCAN4-Gaussia luciferase reporter, 24 h; active compounds read low. activity change, negative = inhibition, % (concentration not given with the values). 37,000 tested, 0.8% active;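 active = mean inhibition of at least 10% in the main channel, exceeding the control channel by a set limit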;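 also: 0% = median of neutral control wells and -100% = median of positive control wells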
* hit, by the source's call; ! = not active in a repeat.

SMILES	DUX4 txn inh
O=C(c1ccccc1F)N1CC[C@H]2[C@H](CO)Nc3ccc(C#Cc4ccc(F)cc4)cc3[C@H]21	-6
O=C(C1CCC1)N1CC2(C1)[C@@H](c1ccccc1)[C@@H](CO)N2C(=O)c1ccccn1	4
C[C@@H](C(=O)N(C)C[C@H]1OCc2ccccc2-c2ccccc2C(=O)N([C@@H](C)CO)C[C@@H]1C)c1ccccc1	-2
O=C(C[C@@H]1C[C@H]2c3cc(NC(=O)Cc4ccncc4)ccc3O[C@H]2[C@H](CO)O1)NCc1cc(F)ccc1F	-4
C[C@H](CO)N1C[C@H](C)[C@@H](CN(C)Cc2cccc(C(F)(F)F)c2)OCc2ccccc2-c2ccccc2C1=O	-42*
OC[C@H]1Nc2ccc(-c3cccc(F)c3)cc2[C@H]2[C@@H]1CCN2Cc1ccncc1	-20*
COc1cccc(NC(=O)N2CC(=O)N3[C@H](CO)[C@@H](c4ccc(C#CC5CCCCC5)cc4)[C@H]3C2)c1	-7
O=S(=O)(c1ccccc1)N1CCCCN2[C@H](CO)[C@@H](c3ccc(C#CC4CCCC4)cc3)[C@@H]2C1	7
O=C(C1CCCC1)N1CC2(C1)[C@H](c1ccccc1)[C@@H](CO)N2Cc1ccccc1F	-45*
COc1cccc(-c2ccc(C3[C@@H]4CN(C(=O)C5CCOCC5)C[C@H]3N4)cc2)c1 (some centres not stated)	13
Cc1ccc(S(=O)(=O)Nc2ccc3c(c2)CC(=O)N([C@@H](C)CO)C[C@@H](C)[C@H](CN(C)Cc2ccc(Cl)c(Cl)c2)O3)cc1	1
COc1ccc2c3c([nH]c2c1)[C@@H](CO)N(C(=O)c1ccncc1)CC31CCN(C(=O)NC(C)C)CC1	16
COCCNC(=O)C[C@@H]1CC[C@H]2[C@@H](COc3ccc(NC(=O)c4cc(C)on4)cc3C(=O)N2C)O1	0
CC(C)CC#Cc1ccc([C@H]2[C@@H](CO)N3C(=O)CN(C(=O)Cc4ccccc4)C[C@H]23)cc1	-3
COc1ccc2c3c(n(C)c2c1)[C@H](CO)NCC31CN(Cc2ccc(Cl)cc2)C1	-48*
O=C(Nc1cccc(F)c1)N1C[C@H]2[C@@H](c3ccccc31)[C@@H](CO)N2C(=O)c1ccccc1F	1
C[C@H](CO)N1C[C@H](C)[C@@H](CN(C)Cc2ccc3c(c2)OCO3)OCc2ccccc2-c2ccccc2C1=O	8
COc1ccc2c3c(n(C)c2c1)[C@@H](CO)N(CC1CC1)CC31CCN(C(C)=O)CC1	13
CCCNC(=O)N1CC2(C1)CN(C(=O)CC1CC1)[C@@H](CO)c1[nH]c3cc(OC)ccc3c12	19
C[C@@H]1CN([C@H](C)CO)C(=O)c2ccccc2-c2ccccc2CO[C@@H]1CN(C)Cc1ccc(C(F)(F)F)cc1	-25*
COc1ccc2c3c([nH]c2c1)[C@H](CO)N(C(=O)c1ccccc1)CC31CN(C(=O)CC2CC2)C1	10
CC=Cc1ccc2n(c1=O)C[C@H]1[C@H](CO)[C@@H](C(=O)NCCc3cn(C)cn3)[C@@H]2N1C(=O)C1CCCC1 (mixture of isomers)	6
Cc1noc(C)c1NC(=O)N(C)C[C@H]1Oc2c(NC(=O)c3cnccn3)cccc2C(=O)N([C@@H](C)CO)C[C@@H]1C	0
O=C(Cc1ccccc1)N1CC[C@@H]2[C@H](CO)Nc3ccc(C#Cc4cccc(F)c4)cc3[C@@H]21	-19*
OC[C@H]1[C@H](c2ccc(C#CC3(O)CCCC3)cc2)[C@@H]2CN(Cc3ccncc3)CCCCN12	15
SMILES	DUX4 txn inh
C[C@H]1CN([C@@H](C)CO)C(=O)CCCn2nncc2CO[C@H]1CN(C)Cc1ccc(O)cc1	0
CCCNC(=O)N1CC2(CN(C(=O)C3CCC3)C2)c2c([nH]c3cc(OC)ccc23)[C@H]1CO	25
O=C(C[C@@H]1C[C@H]2c3cc(NC(=O)Nc4ccc(C(F)(F)F)cc4)ccc3O[C@H]2[C@H](CO)O1)NCCc1ccccc1	-47*
COc1ccc(C[C@H]2CCc3cnnn3COC[C@H](C(C)C)NC2=O)cc1	1
O=C(C[C@H]1CC[C@H]2[C@@H](COC[C@H](O)CN2C(=O)c2ccccc2F)O1)N1CCN(c2ccccc2)CC1	9
C[C@@H]1CC=CC[C@H](c2ccc3c(c2)OCO3)NC(=O)[C@@H](Cc2ccccc2)N(C)C(=O)c2ccccc2O1 (mixture of isomers)	1
Cc1cccc(-c2ccc(C3[C@@H]4CN(C(=O)C5CCOCC5)C[C@H]3N4)cc2)c1 (some centres not stated)	7
CO[C@@H]1CN(C)C(=O)c2cc(NS(=O)(=O)c3ccccc3F)ccc2OC[C@H](C)NC[C@@H]1C	10
Cc1ccccc1-c1ccc(C2[C@@H]3CN(C(=O)c4cnccn4)C[C@H]2N3)cc1 (some centres not stated)	4
Cc1ccc(-c2ccc(C3[C@@H]4CN(Cc5cccnc5)C[C@H]3N4)cc2)cc1 (some centres not stated)	-22*!
COC(=O)[C@@H]1[C@@H](CO)[C@@H]2Cn3c(ccc(-c4cccc(F)c4)c3=O)[C@@H]2N1CC1CC1	-5
CC(C)CC#Cc1ccc([C@@H]2[C@@H](CO)N3C(=O)CN(C(=O)c4cccc(F)c4)C[C@H]23)cc1	0
CC(=O)N1[C@@H](CO)[C@@H](c2ccc(C3=CCCC3)cc2)C12CN(C(=O)NC(C)C)C2	-3
CCCNC(=O)N1C[C@@H]2[C@H](c3ccccc31)[C@@H](CO)N2Cc1cc(F)ccc1F	2
CC(C)CC#Cc1ccc([C@H]2[C@@H](CO)N3C(=O)CN(C(=O)c4cnccn4)C[C@@H]23)cc1	6
C[C@@H]1CN([C@@H](C)CO)C(=O)c2c(c3ccccc3n2C)-c2ccccc2CO[C@@H]1CN(C)C(=O)Nc1cccc(Cl)c1Cl	-35*
CNC[C@@H]1Oc2ccc(NS(=O)(=O)c3cccs3)cc2C(=O)N([C@@H](C)CO)C[C@H]1C	-3
COCC(=O)N1CC(=O)N2[C@H](C1)[C@H](c1ccc(C#Cc3cccnc3)cc1)[C@@H]2CO	10
C[C@H](O)C#Cc1ccc([C@@H]2[C@H](CO)N3CCCCN(S(=O)(=O)c4ccccc4)C[C@@H]23)cc1	1
C[C@H]1CN([C@@H](C)CO)C(=O)c2c(c3ccccc3n2C)-c2ccccc2CO[C@H]1CN(C)Cc1cccc(C(=O)O)c1	-2
COCC(=O)N1CC(=O)N2[C@@H](CO)[C@@H](c3ccc(C#Cc4cccnc4)cc3)[C@@H]2C1	-2
OC[C@H]1Nc2ccc(-c3cccc(F)c3)cc2[C@@H]2[C@H]1CCN2Cc1ccc(F)cc1	-24*
CCCC#Cc1ccc([C@H]2[C@H](CO)N3CCCCN(C(=O)NC4CCCC4)C[C@@H]23)cc1	-8
O=C1[C@H](Cc2ccc(C(F)(F)F)cc2)CCn2cc(nn2)COC[C@@H]2CCCCN12	0
CN1CCCCN2[C@H](C1)[C@@H](c1ccc(C#CC3(O)CCCC3)cc1)[C@@H]2CO	-9
COCC#Cc1ccc([C@@H]2[C@@H](CO)N3CCCCN(C(=O)Nc4cc(F)ccc4F)C[C@@H]23)cc1	-1
COc1ccccc1S(=O)(=O)N1C[C@@H]2N[C@H](C1)C2c1ccc(-c2ccncc2)cc1 (some centres not stated)	-5
CC(C)CC#Cc1ccc([C@H]2[C@@H](CO)N3CCCCN(S(=O)(=O)Cc4ccccc4)C[C@H]23)cc1	-14*
COc1ccccc1NC(=O)N(C)C[C@@H]1OCc2ccccc2-c2c(n(C)c3ccccc23)C(=O)N([C@H](C)CO)C[C@H]1C	2
COc1ccc2c3c(n(C)c2c1)[C@@H](CO)N(Cc1ccc(F)cc1)CC31CN(CC2CCOCC2)C1	-8

Source: PubChem
